Measured values published in PubChem BioAssay (NCATS).
Results filed as inconclusive are left out. The source made the active and inactive calls. Unless noted, calls come from the whole dose curve; as a rule, active = well fitted curve in either direction with a large enough effect (not every such curve was filed as active); inconclusive = small, poorly fitted or top-dose-only effect, or another doubt; inactive = flat fitted curve, though single readings scatter.

Biological target: Cytochrome P450 1A2 (Homo sapiens) (UniProt P05177)
Sequence (P05177 whole entry, looked up): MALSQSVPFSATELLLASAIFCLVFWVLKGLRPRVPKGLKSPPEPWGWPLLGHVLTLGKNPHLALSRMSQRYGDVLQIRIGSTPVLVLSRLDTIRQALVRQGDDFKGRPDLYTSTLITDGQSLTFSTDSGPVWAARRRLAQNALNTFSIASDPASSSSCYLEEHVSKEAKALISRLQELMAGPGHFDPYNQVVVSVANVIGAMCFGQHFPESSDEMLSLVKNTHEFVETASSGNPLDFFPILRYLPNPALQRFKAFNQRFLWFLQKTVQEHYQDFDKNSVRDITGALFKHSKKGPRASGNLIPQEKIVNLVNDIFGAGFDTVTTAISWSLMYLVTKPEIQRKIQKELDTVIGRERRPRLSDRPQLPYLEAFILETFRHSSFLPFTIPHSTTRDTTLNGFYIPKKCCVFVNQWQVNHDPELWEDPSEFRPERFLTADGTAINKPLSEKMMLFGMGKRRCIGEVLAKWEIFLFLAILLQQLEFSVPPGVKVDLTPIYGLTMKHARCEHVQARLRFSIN
Experiment: p450-cyp1a2 (AID 410; calls by dose curve; note: potency is the fitted concentration of half-maximal effect;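 for activity change, negative = inhibition: -100% = full effect of reference inhibitor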)
Conditions: recombinant CYP1A2, luciferin-ME demethylation, luminescence; series mostly up to 57 µM; activity change, negative = inhibition: at the top concentration
Method in brief: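 Luminescent readout of luciferin formed from Luciferin-ME by human CYP1A2; data normalized against complete inhibition by 57 uM furafylline. Enzyme 20nM, substrate 100uM at Km, 100mM KPO4 buffer, 60 min reaction at room temperature.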

Row | SMILES | Potency | activity change, negative = inhibition
1 | FC(F)(F)c1ccccc1-c1ccc2ncnc(NCc3cccnc3)c2c1 | 1 µM (active) | 
2 | CCNc1ncc2nc(-c3cccs3)c(=O)n(C)c2n1 | 1.58 µM (active) | 
3 | COc1ccc(CNc2ncnc3ccc(-c4cccnc4)cc23)c(OC)c1 | 0.398 µM (active) | 
4 | c1csc(CNc2ncnc3ccc(-c4ccoc4)cc23)c1 | 3.16 µM (active) | 
5 | Cc1noc(C)c1-c1ccc2ncnc(N3CCN(C)CC3)c2c1 | 12.6 µM (active) | 
6 | COc1ccc(-n2c(=O)c(-c3cccs3)nc3cnc(N(C)C)nc32)cc1 |  | -15.8% (inactive)
7 | O=c1cnc2cncnc2n1Cc1ccccc1Cl | 15.8 µM (active) | 
8 | Cc1ccccc1-c1cc(Nc2ccccc2)ncn1 | 3.98 µM (active) | 
9 | COc1ncc2nc(-c3ccccc3)c(=O)n(-c3ccccc3)c2n1 | 2 µM (active) | 
10 | CN1CCN(c2ncc3ncc(=O)n(CCC#N)c3n2)CC1 | 31.6 µM (active) | 
11 | Cc1noc(C)c1-c1cncnc1NCc1ccccc1 | 25.1 µM (active) | 
12 | COCCNc1ncnc2ccc(-c3cccc(OC)c3)cc12 | 0.794 µM (active) | 
13 | FC(F)(F)c1ccccc1-c1nc(NCCN2CCOCC2)c2ccccc2n1 | 12.6 µM (active) | 

System: not listed separately
Experiment: NFAT Signaling Pathway (AID 444);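 note: carbachol stimulus at about its EC50 of 1 µM final; % is set by controls: 0 for no effect and ±100 for the full control effect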
Conditions: Jurkat NFAT-bla M1, carbachol, beta-lactamase ratio, 5 h; at 7.69 µM (top of the series) unless noted
Method in brief: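 Read-out: CCF4 FRET ratio (460 nm/530 nm) after 1 h RT dye loading, used for %activity and AC50 from titration series. Cells: Jurkat NFAT-β-lactamase/M1 line, treated with compound plus 1 uM carbachol for 5 h, 37 °C.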

Row | SMILES | activity change, negative = inhibition
14 | Cc1noc(C)c1-c1nccc(N2CCOCC2)n1 | 4.77% (inactive)
15 | CNc1nc(-c2ccc3c(c2)OCO3)nc2ccccc12 | 1.91% (inactive)
16 | c1csc(CNc2ccnc(-c3ccoc3)n2)c1 | -0.203% (inactive)
17 | Cc1ccccc1-c1nccc(NCCN2CCOCC2)n1 | -13.9% (inactive)
18 | CC(=O)NCCNc1nc(-c2cccnc2)nc2ccccc12 | 0.668% (inactive)
19 | Cc1cccc(CNc2cc(-c3c(C)noc3C)ncn2)c1 | -10.8% (inactive)
20 | CCNc1ncc2ncc(=O)n(CCOC)c2n1 | 4.31% (inactive)
21 | COCCNc1nc(-c2ccccc2Cl)nc2ccccc12 | 7.18% (inactive)
22 | COc1cccc(-c2cncnc2N(C)Cc2ccco2)c1 | -25.9% (inactive)
23 | CN(C)C(=O)c1ccc(-c2cncnc2NCCc2cnc[nH]2)cc1 | 18.2% (inactive)
24 | Cc1cnc(CNc2ccnc(-c3ccccc3C(F)(F)F)n2)cn1 | 0.146% (inactive)
25 | FC(F)(F)c1ccccc1-c1nccc(NCc2cccs2)n1 | -3.1% (inactive)
26 | c1ccc(Nc2cc(-c3ccoc3)ncn2)cc1 | -0.633% (inactive)
27 | Cn1c(=O)c(-c2ccccc2)nc2cncnc21 | -9.84% (inactive)
28 | CN(C)Cc1ccccc1-c1nc(N(C)C)c2ccccc2n1 | 13.2% (inactive)
29 | CN(C)c1ncc2nc(-c3ccc(F)cc3)c(=O)n(C)c2n1 | 2.27% (inactive)
30 | O=c1cnc2cnc(Oc3cccc(Cl)c3)nc2n1C[C@H]1CCCO1 | 1.72% (inactive)

Row | SMILES | activity change, negative = inhibition
31 | O=c1c(-c2cc(F)cc(F)c2)nc2cnc(Nc3ccccc3)nc2n1C[C@H]1CCCO1 | -13.7% (inactive)
32 | CCNc1ncc2nc(-c3ccc(F)cc3)c(=O)n(CCOC)c2n1 | -3.34% (inactive)
33 | CCNc1ncc2nc(C)c(=O)n(CCC#N)c2n1 | 8.37% (inactive)
34 | FC(F)(F)c1ccccc1-c1ccc2ncnc(NCc3cccnc3)c2c1 | 21.5% (inactive)
35 | COc1ccc(CNc2ncnc3ccc(-c4cccnc4)cc23)c(OC)c1 | 29.9% (inactive)
36 | COc1ccc(-n2c(=O)cnc3cnc(OC)nc32)cc1 | -7.79% (inactive)
37 | c1csc(CNc2ncnc3ccc(-c4ccoc4)cc23)c1 | 1.06% (inactive)
38 | COc1ccc(-n2c(=O)c(-c3cccs3)nc3cnc(N(C)C)nc32)cc1 | -4.88% (inactive)
39 | O=c1cnc2cncnc2n1Cc1ccccc1Cl | -28.3% (inactive)
40 | Cc1ccccc1-c1cc(Nc2ccccc2)ncn1 | 1.39% (inactive)
41 | COc1ncc2nc(-c3ccccc3)c(=O)n(-c3ccccc3)c2n1 | 3.29% (inactive)
42 | COc1ncc2nc(-c3ccc(F)cc3)c(=O)n(-c3ccccc3)c2n1 | -7.66% (inactive)
43 | CN1CCN(c2ncc3ncc(=O)n(CCC#N)c3n2)CC1 | -4.67% (inactive)
44 | Cc1noc(C)c1-c1cncnc1NCc1ccccc1 | 0.549% (inactive)
45 | COc1cccc(Cn2c(=O)c(-c3ccc(F)cc3)nc3cnc(N(C)C)nc32)c1 | 9.76% (inactive)
46 | FC(F)(F)c1ccccc1-c1nc(NCCN2CCOCC2)c2ccccc2n1 | 6.4% (inactive)

System: not listed separately
Experiment: Stat Signaling Pathway (AID 446);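 note: ME-180 cervical cancer cells given 40 pM IL-6 alongside compound; SIE-controlled beta-lactamase reporter measured as 460/530 nm FRET emission ratio; % is set by controls: 0 for no effect and ±100 for the full control effect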
Conditions: ME-180 SIE beta-lactamase reporter, IL-6 stimulated, 5 h; at 7.69 µM (top of the series) unless noted
Method in brief: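 Screening format detects activators and inhibitors alike: ME-180 SIE-bla cells stimulated at 40 pM IL-6 for 5 hrs with compound, then dual-emission beta-lactamase read at 405 nm excitation.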

Row | SMILES | activity, negative = inhibition
47 | Cc1noc(C)c1-c1nccc(N2CCOCC2)n1 | 14.5% (inactive)
48 | CNc1nc(-c2ccc3c(c2)OCO3)nc2ccccc12 | -1.35% (inactive)
49 | c1csc(CNc2ccnc(-c3ccoc3)n2)c1 | 10.3% (inactive)
50 | Cc1ccccc1-c1nccc(NCCN2CCOCC2)n1 | -1.96% (inactive)
51 | CC(=O)NCCNc1nc(-c2cccnc2)nc2ccccc12 | 1.25% (inactive)
52 | Cc1cccc(CNc2cc(-c3c(C)noc3C)ncn2)c1 | -4.88% (inactive)
53 | CCNc1ncc2ncc(=O)n(CCOC)c2n1 | -26.5% (inactive)
54 | COCCNc1nc(-c2ccccc2Cl)nc2ccccc12 | -3.65% (inactive)
55 | COc1cccc(-c2cncnc2N(C)Cc2ccco2)c1 | 7.72% (inactive)
56 | CN(C)C(=O)c1ccc(-c2cncnc2NCCc2cnc[nH]2)cc1 | -26.8% (inactive)
57 | Cc1cnc(CNc2ccnc(-c3ccccc3C(F)(F)F)n2)cn1 | 2.4% (inactive)
58 | FC(F)(F)c1ccccc1-c1nccc(NCc2cccs2)n1 | -15.9% (inactive)
59 | c1cncc(-c2cncnc2NC2CCNCC2)c1 | 5.17% (inactive)
60 | c1ccc(Nc2cc(-c3ccoc3)ncn2)cc1 | -2.05% (inactive)
61 | Cn1c(=O)c(-c2ccccc2)nc2cncnc21 | -4.68% (inactive)
62 | CN(C)Cc1ccccc1-c1nc(N(C)C)c2ccccc2n1 | 28.7% (inactive)
63 | CN(C)c1ncc2nc(-c3ccc(F)cc3)c(=O)n(C)c2n1 | -9.34% (inactive)
64 | O=c1cnc2cnc(Oc3cccc(Cl)c3)nc2n1C[C@H]1CCCO1 | -13.3% (inactive)

Row | SMILES | activity, negative = inhibition
65 | O=c1c(-c2cc(F)cc(F)c2)nc2cnc(Nc3ccccc3)nc2n1C[C@H]1CCCO1 | 1.12% (inactive)
66 | CCNc1ncc2nc(-c3ccc(F)cc3)c(=O)n(CCOC)c2n1 | 10.5% (inactive)
67 | CCNc1ncc2nc(C)c(=O)n(CCC#N)c2n1 | -4.05% (inactive)
68 | FC(F)(F)c1ccccc1-c1ccc2ncnc(NCc3cccnc3)c2c1 | -18.4% (inactive)
69 | COc1ccc(CNc2ncnc3ccc(-c4cccnc4)cc23)c(OC)c1 | 2.05% (inactive)
70 | COc1ccc(-n2c(=O)cnc3cnc(OC)nc32)cc1 | -11.2% (inactive)
71 | c1csc(CNc2ncnc3ccc(-c4ccoc4)cc23)c1 | -21% (inactive)
72 | COc1ccc(-n2c(=O)c(-c3cccs3)nc3cnc(N(C)C)nc32)cc1 | -9.54% (inactive)
73 | O=c1cnc2cncnc2n1Cc1ccccc1Cl | -5.06% (inactive)
74 | Cc1ccccc1-c1cc(Nc2ccccc2)ncn1 | 4.11% (inactive)
75 | COc1ncc2nc(-c3ccccc3)c(=O)n(-c3ccccc3)c2n1 | -8.81% (inactive)
76 | COc1ncc2nc(-c3ccc(F)cc3)c(=O)n(-c3ccccc3)c2n1 | -2.33% (inactive)
77 | CN1CCN(c2ncc3ncc(=O)n(CCC#N)c3n2)CC1 | -3.39% (inactive)
78 | Cc1noc(C)c1-c1cncnc1NCc1ccccc1 | -5.87% (inactive)
79 | COc1cccc(Cn2c(=O)c(-c3ccc(F)cc3)nc3cnc(N(C)C)nc32)c1 | -3.48% (inactive)
80 | COCCNc1ncnc2ccc(-c3cccc(OC)c3)cc12 | -27.4% (inactive)
81 | FC(F)(F)c1ccccc1-c1nc(NCCN2CCOCC2)c2ccccc2n1 | 3.19% (inactive)
